Percent Effect data for 39 compounds are collected here from ChEMBL document CHEMBL3988442, “University of Dundee, Small-Polar-MMV Screening Library” (2021).

This assay has as its target T1, Proteasome subunit beta (Trypanosoma cruzi) (UniProt O96673).
T1 sequence (whole entry): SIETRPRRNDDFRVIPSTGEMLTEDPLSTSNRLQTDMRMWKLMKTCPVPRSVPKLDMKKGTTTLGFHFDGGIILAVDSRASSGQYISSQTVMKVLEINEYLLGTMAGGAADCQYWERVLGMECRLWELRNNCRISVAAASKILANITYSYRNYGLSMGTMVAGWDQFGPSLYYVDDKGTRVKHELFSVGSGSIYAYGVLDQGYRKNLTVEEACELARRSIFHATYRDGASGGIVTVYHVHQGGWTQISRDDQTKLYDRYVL
As to the kind of experiment: Trypanosoma cruzi proteasome chymotrypsin-like activity (TcProtChymo) assay. Type of assay: functional. Further details: scale not given: in the data most compounds retested in dose-response had high values. The settings on record: 9.37 µM.
Consider `Cc1nc(CO[C@@H]2CN(Cc3cnn(C)c3)[C@@H]3COC[C@@H]32)cs1`, for which the Percent Effect turned out to be 7.96%. With `CC(=O)N1CCN(Cc2csc(-c3cnn(C)c3)n2)CC1`, the Percent Effect came to 2.17%.

Take `CC1CN(CC(=O)Nc2nncs2)CCN1c1nccs1` (centres undefined): the Percent Effect was found to be 16.5%. For `CC(OCC1CC1)C(=O)N1CCCN(Cc2cnn(C)c2)CC1` (centres undefined), the Percent Effect amounted to 21.6%. As for `O=S(=O)(CCNCc1cccc2c1OCCO2)N1CCOCC1`, the figure is 9.14%; as for `Cc1ccccc1[C@@H]1CN(C(=O)c2ccc3[nH]nnc3c2)C[C@H]1C(=O)O`, 8.65%; as for `CC1CCN(C(CNC(=O)CCn2cccn2)c2cccs2)CC1` (centres undefined), 26.5%. Regarding `Cc1ccc(NC2CCN(C(=O)COCC(F)(F)F)CC2)nn1`, the Percent Effect came to 10.1%. As for `Cn1cc(CN2CCCC3(CCN(c4nncs4)C3)C2)cn1` (centres undefined), the Percent Effect was determined as 1.97%.

With `Cc1nc(Cn2nc(C3CCNCC3)n(Cc3ccccc3)c2=O)no1`, the Percent Effect stood at 12.1%.

`CC(C)(C)c1cnc(CN2CCC(c3ccnn3CCO)CC2)o1`: the Percent Effect is -3.69%. In the case of `Cc1nc(COC[C@@H]2CC[C@H]3[C@H](CCN3c3ncccn3)O2)cs1` it was 15.2%; in that of `CC(=O)N(Cc1ncc(C)o1)C1CCN(Cc2noc(C)n2)C1` (centres undefined), 11.9%; in that of `Cc1cc(CN(C)C2CCCN(Cc3noc(C4CC4)n3)C2)no1` (centres undefined), 12.4%. As to `COCC1CN(C(=O)C2=CCCCC2)Cc2cnn(CC3CC3)c21` (centres undefined), the Percent Effect was 10.1%. Regarding `CC(=O)N1CCCN(C(=O)NCCc2ccc(Cl)s2)CC1`, the Percent Effect came out at 6.35%. In the case of `CCc1nnc(CN(C)c2nc(C3CCCC3)nc3c2cnn3C)o1`, the Percent Effect came to 10.5%. `COc1ccc(-c2cc(C3CCCCCN3S(=O)(=O)N(C)C)on2)cc1` (centres undefined): the Percent Effect came to 14.3%. For the compound `O=C(N[C@@H]1CN(Cc2ccccc2)C[C@@H]2CCCO[C@@H]21)C1CC1`, the Percent Effect was found to be 4.96%.

Consider `CS(=O)(=O)NCCCNC(=O)c1cccnc1O`, for which the Percent Effect is 16.6%.

For the compound `Fc1ccc(CNCC2OCCc3cn(CC4CC4)nc32)cc1` (centres undefined), the Percent Effect is 12.4%. Take `O=C(c1cccnc1-n1cncn1)N1CCN(CC2CC2)CC1`: the Percent Effect came to 11.9%.

On to `COc1ccccc1OC1(C(=O)O)CCN(c2nccnc2C)CC1`, for which the Percent Effect came out at 9.16%. For `Cc1csc(CNC(=O)NCCc2ccc3c(c2)OCCO3)n1`, the Percent Effect was determined as 13.5%. `CCOCC(O)CN1CCN(C(=O)CC(C)(C)C)CC1` (centres undefined): the Percent Effect was -7.75%.

For `CN1C(=O)C(c2cccnc2)CC12CCN(C(=O)c1cccn1C)CC2` (centres undefined), the Percent Effect turned out to be 6.67%.

On to `Cc1ccc(S(=O)(=O)N2C[C@H]3C[C@H](NC(=O)c4ccn(C)n4)[C@H]3C2)cc1`, for which the Percent Effect was determined as 9.36%. As to `CN(Cc1ccc(F)cc1)C(=O)NCc1nnc2n1CCCCC2`, the Percent Effect is 7.62%. As for `O=C(Nc1cc(C(F)(F)F)c[nH]c1=O)N1CCCSCC1`, the figure is 6.08%. For the compound `c1cc(CN2CCN(Cc3cscn3)CC2)cs1`, the Percent Effect came out at 2.67%. For `Cc1noc([C@@H]2C[C@H]3OCC[C@H]3N(S(=O)(=O)c3cccnc3)C2)n1`, the Percent Effect worked out at 4.02%. Take `CCn1cnnc1C1CCN(C(=O)c2ccccc2OC)CC1`: the Percent Effect was 6.42%. For the compound `O=C(c1ccccc1-c1ccccc1)N1CCOC2(CNCCOC2)C1` (centres undefined), the Percent Effect was 17.9%. For `COc1ccc(C(=O)N(C)Cc2cccc(C#N)c2)c(OC)c1OC`, the Percent Effect came out at 14.3%.

As to `CNC(=O)[C@@]12CCCN(c3ncccn3)[C@@H]1CN(C(=O)NC(C)C)C2`, the Percent Effect amounted to 16.5%.

With `O=C1CC(NCc2ccncc2)CN1Cc1cccc(F)c1` (centres undefined), the Percent Effect came out at 11.6%.

As to `CS(=O)(=O)NC[C@@H]1OC[C@H]2CN(C(=O)c3ccc[nH]3)CC[C@H]21`, the Percent Effect turned out to be 10.6%. As for `Cc1nccn1C1CCCN(C(=O)c2cc3ccccc3[nH]2)C1` (centres undefined), the figure is -4.83%; as for `CS(=O)(=O)N1CCC(O)(Cn2c(C3CC3)nc3ccccc3c2=O)CC1`, 5.77%.
